Data published in the supplement of paper PMC11732987, “Enantioselective OTUD7B fragment discovery through chemoproteomics screening and high-throughput optimisation” (Communications Chemistry, 2025).

Experiments:
Assay in all cases: log2 ratio of Biotin-Ahx-Ub-VS probe labelling (fragment/DMSO); higher = less target engagement (more negative = stronger competition), active = hit call of the paper (q ≤ 0.05, log2 ratio ≤ -1)
Conditions in all cases: compound concentration: 200 uM; treatment time: 3 h
OTUD6B = biological target: T1, OTUD6B (UniProt Q8N6M0)
T1 sequence (whole entry): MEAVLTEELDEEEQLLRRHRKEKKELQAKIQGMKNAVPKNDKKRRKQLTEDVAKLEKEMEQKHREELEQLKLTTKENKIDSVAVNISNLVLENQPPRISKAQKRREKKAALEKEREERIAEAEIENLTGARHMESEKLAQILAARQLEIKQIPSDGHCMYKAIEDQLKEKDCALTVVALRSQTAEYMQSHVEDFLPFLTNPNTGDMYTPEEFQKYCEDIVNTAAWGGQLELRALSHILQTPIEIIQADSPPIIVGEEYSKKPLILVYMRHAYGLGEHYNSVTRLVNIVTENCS
How it was run: (§1)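 The table lists average log2 ratios of fragment over vehicle, from an unpaired t-test on global-median-normalised Spectronaut label-free quantities. Proteins with ≥2 unique peptides were used. Samples were HEK293T lysate (495 µg) treated in triplicate with fragment at 200 µM or vehicle for 3 h, then with Biotin-Ahx-Ub-VS (0.5 µM final) for 1 h, with labelled DUBs NeutrAvidin-enriched and run by diaPASEF LC-MS/MS.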

OTUD7B = biological target: T2, OTUD7B (UniProt Q6GQQ9)
T2 sequence (whole entry): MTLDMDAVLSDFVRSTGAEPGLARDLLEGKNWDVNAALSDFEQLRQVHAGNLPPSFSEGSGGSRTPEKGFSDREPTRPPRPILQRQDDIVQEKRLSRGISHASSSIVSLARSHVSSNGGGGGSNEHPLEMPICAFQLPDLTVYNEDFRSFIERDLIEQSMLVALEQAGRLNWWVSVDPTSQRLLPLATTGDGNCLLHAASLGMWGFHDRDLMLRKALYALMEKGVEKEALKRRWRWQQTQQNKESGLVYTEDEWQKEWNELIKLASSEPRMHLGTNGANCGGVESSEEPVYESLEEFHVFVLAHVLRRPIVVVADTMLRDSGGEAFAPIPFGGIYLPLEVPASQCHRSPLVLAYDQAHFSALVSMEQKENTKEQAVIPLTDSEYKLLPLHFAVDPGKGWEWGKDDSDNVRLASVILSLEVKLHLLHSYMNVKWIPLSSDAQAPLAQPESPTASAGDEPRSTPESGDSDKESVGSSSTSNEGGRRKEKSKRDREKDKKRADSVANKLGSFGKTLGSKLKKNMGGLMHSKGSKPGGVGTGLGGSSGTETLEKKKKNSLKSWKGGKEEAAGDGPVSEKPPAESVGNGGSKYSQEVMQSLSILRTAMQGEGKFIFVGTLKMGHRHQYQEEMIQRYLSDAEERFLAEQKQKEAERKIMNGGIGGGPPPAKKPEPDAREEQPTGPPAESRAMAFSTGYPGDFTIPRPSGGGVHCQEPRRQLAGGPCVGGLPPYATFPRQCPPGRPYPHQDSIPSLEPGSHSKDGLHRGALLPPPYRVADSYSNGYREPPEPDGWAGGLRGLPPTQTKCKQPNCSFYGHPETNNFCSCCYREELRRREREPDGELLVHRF
How it was run: as §1

PRPF8 = PRPF8 (UniProt Q6P2Q9)
How it was run: as §1

PSMD7 = biological target: T3, PSMD7 (UniProt P51665)
T3 sequence (whole entry): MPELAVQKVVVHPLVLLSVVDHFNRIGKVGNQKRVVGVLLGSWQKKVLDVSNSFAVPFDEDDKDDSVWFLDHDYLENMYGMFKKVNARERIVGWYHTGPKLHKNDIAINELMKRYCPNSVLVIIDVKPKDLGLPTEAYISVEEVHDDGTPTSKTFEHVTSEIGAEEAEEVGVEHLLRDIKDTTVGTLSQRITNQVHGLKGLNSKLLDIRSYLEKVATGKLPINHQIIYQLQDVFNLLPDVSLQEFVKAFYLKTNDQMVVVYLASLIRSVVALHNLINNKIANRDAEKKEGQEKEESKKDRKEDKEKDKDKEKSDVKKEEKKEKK
How it was run: as §1

UCHL1 = UCHL1 (UniProt P09936)
How it was run: as §1

UCHL3 = biological target: T4, UCHL3 (UniProt P15374)
T4 sequence (whole entry): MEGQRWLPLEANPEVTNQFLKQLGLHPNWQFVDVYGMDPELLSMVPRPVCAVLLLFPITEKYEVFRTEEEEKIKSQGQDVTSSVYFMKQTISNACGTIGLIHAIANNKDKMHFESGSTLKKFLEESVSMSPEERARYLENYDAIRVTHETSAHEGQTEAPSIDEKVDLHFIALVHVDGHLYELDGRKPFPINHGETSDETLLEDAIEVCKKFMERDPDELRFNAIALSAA
How it was run: as §1

UCHL5 = biological target: T5, UCHL5 (UniProt Q9Y5K5)
T5 sequence (whole entry): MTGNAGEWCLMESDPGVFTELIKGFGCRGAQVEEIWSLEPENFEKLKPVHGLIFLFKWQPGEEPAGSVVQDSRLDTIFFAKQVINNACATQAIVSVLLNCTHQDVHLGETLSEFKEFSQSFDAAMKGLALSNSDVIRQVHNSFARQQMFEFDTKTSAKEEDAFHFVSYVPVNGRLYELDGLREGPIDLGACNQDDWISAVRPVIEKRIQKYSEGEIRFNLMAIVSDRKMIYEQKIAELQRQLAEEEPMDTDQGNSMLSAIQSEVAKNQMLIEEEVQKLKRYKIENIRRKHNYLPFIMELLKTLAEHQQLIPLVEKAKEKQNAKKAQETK
How it was run: as §1

USP10 = USP10 (UniProt Q14694)
How it was run: as §1

USP15 = biological target: T6, USP15 (UniProt Q9Y4E8)
T6 sequence (whole entry): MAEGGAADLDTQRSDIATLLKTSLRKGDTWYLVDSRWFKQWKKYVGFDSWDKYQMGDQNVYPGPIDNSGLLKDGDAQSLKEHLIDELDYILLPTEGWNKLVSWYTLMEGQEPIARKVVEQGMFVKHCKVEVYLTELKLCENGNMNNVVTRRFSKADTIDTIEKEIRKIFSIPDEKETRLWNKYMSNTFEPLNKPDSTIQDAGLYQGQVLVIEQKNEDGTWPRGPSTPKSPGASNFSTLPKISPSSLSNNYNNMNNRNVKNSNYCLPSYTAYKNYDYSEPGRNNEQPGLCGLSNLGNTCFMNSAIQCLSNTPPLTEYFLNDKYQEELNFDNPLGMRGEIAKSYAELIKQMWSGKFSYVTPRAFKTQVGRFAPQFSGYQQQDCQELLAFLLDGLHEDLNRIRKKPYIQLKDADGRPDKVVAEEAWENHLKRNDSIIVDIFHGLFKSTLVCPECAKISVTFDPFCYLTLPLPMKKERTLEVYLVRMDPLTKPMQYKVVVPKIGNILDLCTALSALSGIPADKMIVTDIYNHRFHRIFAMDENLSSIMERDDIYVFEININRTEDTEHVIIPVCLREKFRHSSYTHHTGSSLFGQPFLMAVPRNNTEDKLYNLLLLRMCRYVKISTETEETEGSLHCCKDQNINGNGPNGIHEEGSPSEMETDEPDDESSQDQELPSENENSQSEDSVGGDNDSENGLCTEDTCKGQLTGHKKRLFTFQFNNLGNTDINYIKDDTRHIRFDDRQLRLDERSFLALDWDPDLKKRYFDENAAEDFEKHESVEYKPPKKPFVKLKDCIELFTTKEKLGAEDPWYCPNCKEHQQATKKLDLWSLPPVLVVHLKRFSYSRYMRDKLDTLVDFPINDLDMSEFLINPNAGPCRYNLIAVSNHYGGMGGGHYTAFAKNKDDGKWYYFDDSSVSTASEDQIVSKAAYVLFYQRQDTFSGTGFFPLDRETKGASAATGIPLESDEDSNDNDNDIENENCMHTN
How it was run: as §1

USP16 = USP16 (UniProt Q9Y5T5)
How it was run: as §1

Measured: log2 ratio of Biotin-Ahx-Ub-VS probe labelling

Chain of UCHL1 (P09936 whole entry, looked up): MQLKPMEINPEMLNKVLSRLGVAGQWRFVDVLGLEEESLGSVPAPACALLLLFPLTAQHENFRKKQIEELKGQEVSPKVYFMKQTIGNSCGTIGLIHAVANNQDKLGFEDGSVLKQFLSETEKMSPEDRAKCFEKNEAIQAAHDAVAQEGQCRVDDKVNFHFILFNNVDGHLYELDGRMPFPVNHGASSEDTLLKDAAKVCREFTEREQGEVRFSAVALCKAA
Chain of USP16 (Q9Y5T5 whole entry, looked up): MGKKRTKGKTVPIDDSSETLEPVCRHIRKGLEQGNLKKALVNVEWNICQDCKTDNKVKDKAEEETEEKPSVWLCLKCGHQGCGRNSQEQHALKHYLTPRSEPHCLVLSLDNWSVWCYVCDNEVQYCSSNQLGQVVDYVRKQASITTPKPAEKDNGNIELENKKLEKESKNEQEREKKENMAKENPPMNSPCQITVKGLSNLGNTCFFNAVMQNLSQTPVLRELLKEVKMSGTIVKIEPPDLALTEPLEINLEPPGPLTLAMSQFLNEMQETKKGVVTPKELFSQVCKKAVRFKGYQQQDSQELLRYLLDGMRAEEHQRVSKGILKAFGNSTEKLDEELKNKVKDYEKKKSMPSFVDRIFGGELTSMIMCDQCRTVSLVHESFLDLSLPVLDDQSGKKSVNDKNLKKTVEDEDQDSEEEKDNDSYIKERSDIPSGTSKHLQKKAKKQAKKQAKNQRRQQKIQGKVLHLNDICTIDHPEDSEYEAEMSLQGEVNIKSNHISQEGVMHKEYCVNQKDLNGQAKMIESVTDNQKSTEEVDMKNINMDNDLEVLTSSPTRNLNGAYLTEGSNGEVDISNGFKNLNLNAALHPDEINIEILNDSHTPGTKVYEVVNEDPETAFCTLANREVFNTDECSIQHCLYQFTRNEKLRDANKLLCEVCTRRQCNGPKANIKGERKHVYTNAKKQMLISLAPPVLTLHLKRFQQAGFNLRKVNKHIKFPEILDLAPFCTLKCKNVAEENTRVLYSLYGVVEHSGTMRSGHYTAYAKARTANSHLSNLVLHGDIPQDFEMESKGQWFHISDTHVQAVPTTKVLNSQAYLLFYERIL
Chain of USP10 (Q14694 whole entry): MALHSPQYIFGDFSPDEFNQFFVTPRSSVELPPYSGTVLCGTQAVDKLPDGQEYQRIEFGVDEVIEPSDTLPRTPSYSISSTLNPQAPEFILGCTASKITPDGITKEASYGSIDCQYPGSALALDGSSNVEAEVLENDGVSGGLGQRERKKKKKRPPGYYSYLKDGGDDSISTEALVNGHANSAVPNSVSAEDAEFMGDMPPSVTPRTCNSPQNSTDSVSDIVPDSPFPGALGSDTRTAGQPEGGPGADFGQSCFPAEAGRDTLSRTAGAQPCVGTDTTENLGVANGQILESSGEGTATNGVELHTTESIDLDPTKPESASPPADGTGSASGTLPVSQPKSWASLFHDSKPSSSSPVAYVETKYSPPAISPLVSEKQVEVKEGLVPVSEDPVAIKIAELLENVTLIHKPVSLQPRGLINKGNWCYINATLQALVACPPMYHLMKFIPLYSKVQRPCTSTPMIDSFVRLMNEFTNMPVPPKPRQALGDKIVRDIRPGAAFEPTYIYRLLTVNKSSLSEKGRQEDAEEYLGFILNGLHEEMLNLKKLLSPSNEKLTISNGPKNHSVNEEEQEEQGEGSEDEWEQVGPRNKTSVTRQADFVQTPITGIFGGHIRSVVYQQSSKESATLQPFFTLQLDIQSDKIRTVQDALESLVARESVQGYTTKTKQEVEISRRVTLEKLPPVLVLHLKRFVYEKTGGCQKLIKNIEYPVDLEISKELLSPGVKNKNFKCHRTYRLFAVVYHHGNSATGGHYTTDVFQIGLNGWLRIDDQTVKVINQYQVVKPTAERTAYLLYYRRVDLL

CCN(C(=O)CCl)C1CCCCC1
inactive: OTUD6B -0.00402 | OTUD7B -0.011 | PRPF8 -0.0683 | PSMD7 0.00413 | UCHL1 -0.999 | UCHL3 0.576 | UCHL5 0.0144 | USP10 -0.185 | USP15 -0.0855 | USP16 0.0695
